Our source for the sensor-assay potency score (higher = more potent) values is the OligoGym collection.
Also: reference of the scale not given here.

The first assay deals with RPL19. Kind of assay: pooled miR-30 sensor sort-seq; sequence = guide strand. The following applies: shRNA.
Regarding TGTTTTTGAACACATTCCCCTT, the sensor-assay potency score (higher = more potent) was -1.21.
Sequence TAAAGTCTTGATGATCTCCTCC registered a sensor-assay potency score (higher = more potent) of 0.336.
For TTCATTGGTCTCATTGGGGTCT, the sensor-assay potency score (higher = more potent) was found to be 0.294.
Still for that read-out and setting: the same measure for ATTGGCTGTACCCTTCCGCTTA: -0.619.

In the next assay the target is RPL27. The assay is described as above. Conditions: shRNA.
ATATCCACAGAGTACCTTGTGG: the sensor-assay potency score (higher = more potent) was -0.336.
For TTTAAGAGCAGGATCTCTGAAG, the sensor-assay potency score (higher = more potent) is -0.365.
As for TATCTTTGATCTCTTGGCGATC, the sensor-assay potency score (higher = more potent) was -1.37.
Still for that read-out and setting: the same measure for AGGATCTCTGAAGACATCCTTA: -1.41; for TTGTTCTTGCCTGTCTTGTATC: -1.8.
TACACTTTCACAAAAGATTTTA: the sensor-assay potency score (higher = more potent) is -0.949.
Still for that read-out and setting: with TTCTTCACGATGACAGCTTTGC the figure was -0.801; with TTTATCTTTGATCTCTTGGCGA, -0.218; with TTCACGATGACAGCTTTGCGTC, -0.995.
Take ATTGACGACAGTTTTGTCCAAG: the sensor-assay potency score (higher = more potent) is -1.31.
Regarding TTATCTTTGATCTCTTGGCGAT, the sensor-assay potency score (higher = more potent) is -0.525.
In the case of TCTCTCTTCAAACTTGACCTTG, the sensor-assay potency score (higher = more potent) was -0.698.

Another assay has as its target RPS27. The assay is described as above. Conditions: shRNA.
Regarding TAAGCCTTGCTTTTCCTCCTGT, the sensor-assay potency score (higher = more potent) came to 0.376.
Regarding TTGCTTTTCCTCCTGTAGGCTG, the sensor-assay potency score (higher = more potent) is -0.847.
On to TTGTGCATGGCTAAAGACCGTG, for which the sensor-assay potency score (higher = more potent) was -0.673.
Take TTCCTCTTCTCCTCTTCTGGAG: the sensor-assay potency score (higher = more potent) is -0.516.
The same measure, in the same setting: with TCCTCTTCTCCTCTTCTGGAGA the figure was -1.67; with TTCACATCCATGAAGTAGGAAT, -1.13.
Same read-out and setting: the same measure for TGAAGGAACATCCTTCTGTAAG: -1.76; for TTTCACATCCATGAAGTAGGAA: 0.096.
On the same count and under the same terms, with TGGTGATTTTATAGCATCCTGG the figure was -1.63; with TTCTTCTTGTGTTTCCTCTTCT, 0.637; with TGATTTTATAGCATCCTGGGCA, -0.287.
In the case of TTTTATAGCATCCTGGGCATTT, the sensor-assay potency score (higher = more potent) was -0.741.

The target of the next assay is RPS28. The assay is described as above. Conditions: shRNA.
On to TTTACATTGCGGATGATGGATC, for which the sensor-assay potency score (higher = more potent) was -1.07.
Still for that read-out and setting: with TTGCGGATGATGGATCGGCTCG the figure was -1.36; with TCGCTCTGACTCCAAAAGGGTG, -1.7; with TGCACTGTCCCTGAGAACCGGT, -1.07.
As to TCGGCTCGTGTCGTCCATGAAT, the sensor-assay potency score (higher = more potent) was -1.75.
On to TTTTACATTGCGGATGATGGAT, for which the sensor-assay potency score (higher = more potent) is -0.481.
Consider AATTCCACGCGCACCTGCGTGC, for which the sensor-assay potency score (higher = more potent) is -0.771.
On to TGGATCGGCTCGTGTCGTCCAT, for which the sensor-assay potency score (higher = more potent) was -1.14.
In the case of TGTCCCTGAGAACCGGTCCTGC, the sensor-assay potency score (higher = more potent) was -1.38.
For TGATGGATCGGCTCGTGTCGTC, the sensor-assay potency score (higher = more potent) was -1.07.
Take TTGGTGACCCTGGCCAGCTTGA: the sensor-assay potency score (higher = more potent) was -1.2.
